We go through 24 compounds from PubChem BioAssay AID2462 (Broad Institute, 2010).

The campaign covered roughly 330,000 compounds. About 220 (0.067%) were called active. Shown is part of a subset that was picked to be rich in actives. Unmarked numbers belong to inactive results.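 Rule for the calls: active = over half of replicate activation scores above 10%, or exactly half above 10 with the replicate mean above 10; inconclusive = replicate mean below 10 yet half the replicates above 10; inactive = over half of replicates below 10.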

The assay can be described thus: caspase 3/7 activation in MEF A1-2A-BIM cells, primary screen, A1 inhibitor project, cell-based, luminescence, HTS (AID 2462). The conditions noted are these: Caspase-Glo 3/7 luminescence, 3 h, active compounds read high, percent of clofoctol response, vehicle zero, concentration not given here.
For the compound `Cc1cc(C(C)(C)C)cc(S(=O)(=O)Nc2ccc(C(=O)O)cc2)c1C`, the caspase activation was -0.667%. As to `CCCCc1ccc(NC(=S)N2CCCC(CO)C2)cc1` (centres undefined), the caspase activation is -0.669%. Take `CCOC(=O)c1c(-c2cccc(N)c2)cn2ccccc12`: the caspase activation is 0.104%. On to `CC(=O)N(CN1C(=O)C2C3C=CC(C3)C2C1=O)c1cccc(Cl)c1` (centres undefined), for which the caspase activation is 0.192%.

Regarding `O=C1c2ccccc2NC(c2ccccn2)N1NS(=O)(=O)c1ccccc1` (centres undefined), the caspase activation was 1.93%. In the case of `O=[N+]([O-])C(=c1ccc2c(c1)N1C3=C(CCCC3)CC3CCCCC31N=2)[N+](=O)[O-]` (centres undefined), the caspase activation is 6.39% (active). Take `O=C1CCCc2nn(-c3ccccc3)nc21`: the caspase activation was -0.0976%.

Turning to `O=C(CCc1n[nH]c(=O)[nH]c1=O)N/N=C/c1ccc(Br)o1`, the caspase activation is -0.493%.

For `CCOc1ccccc1-n1c(SCC(=O)NCc2ccco2)nnc1-c1ccncc1`, the caspase activation was -0.681%. In the case of `Cc1ccc(-c2nnc(CN3CCN(C)CC3)o2)cc1`, the caspase activation was 0.0366%. For `Cc1ccc(-n2[nH]c(C)c(/C=N/NC(=O)c3cccc([N+](=O)[O-])c3)c2=O)cc1C`, the caspase activation is -4.49%. As to `CSc1cc(C)[nH]c(=O)n1`, the caspase activation is -0.248%.

For the compound `OCCC1CN(Cc2cnc(-c3ccccc3)s2)CCN1CCc1ccccc1` (centres undefined), the caspase activation was 0.493%. `O=C(NNC(=O)c1cccc(S(=O)(=O)Nc2ccc(Cl)cc2)c1)c1ccc(=O)[nH]c1`: the caspase activation is -1.36%. On to `Cc1ccc(C(=O)Nc2nnc(C3=COCCO3)o2)cc1C`, for which the caspase activation was 44.6% (active).

`COc1cccc(NC(=O)Cn2c3ccc(F)cc3c3nc4n(c(=O)c32)CCS4)c1`: the caspase activation was -1.98%.

Take `Cc1cc(NC(=O)CN2C(=O)NC(C)(CCc3ccccc3)C2=O)no1` (centres undefined): the caspase activation is -0.914%. As for `CCCc1ccc(OCc2ccc(C(=O)N/N=C/c3cccc([N+](=O)[O-])c3)o2)c(OC)c1`, the caspase activation is 16.1% (active).

`CSCC[C@H](NC(=O)NCCc1ccc(F)cc1)C(=O)O`: the caspase activation is 0.319%. The same measure for `CC(C)C[C@H](NC(=O)N1CC(=O)Nc2ccccc21)C(=O)N[C@H](Cc1ccccc1)C(=O)O`: 0.252%; for `CCC1CCCCN1CCCNC(=O)c1cc2c(Cl)nc3ccccc3c2s1` (centres undefined): -0.978%; for `Cc1c(C(=O)N2CCN(c3ccc(F)cc3)CC2)oc2c1C(=O)CCC2`: -0.061%. For `O=C(NC1CCCCC1)C1CCC(CNS(=O)(=O)c2ccccc2)CC1` (centres undefined), the caspase activation was 0.134%.

Take `CN(C)C(=O)Cn1c(=O)n(S(=O)(=O)c2ccccc2)c2ccccc21`: the caspase activation was -0.645%.
